# Compound activity from PubChem.
# FEN1 inh – human FEN1 inhibition; P39748; Recombinant FEN1 flap cleavage, fluorescence, 15 min; Potency, µM (top dose mostly 114 µM), most hits filed as inhibitors; hit rate 0.35% among 390,000; further: nearly all actives have a fitted effect of over 65% in size
#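 Nuclease activity of 10 nM FEN1 was measured after 15 min of room-temperature exposure to titrated compounds, by adding 50 nM flap substrate and reading plates at 0 and 15 min.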
# POLH inh – DNA polymerase eta (human) inhibition; recombinant Pol eta, fluorescent DNA replication assay; Potency, µM (series often up to 114 µM), most hits filed as inhibitors; Q9Y253; hit rate 1.2% among 390,000
#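 Pol eta (10 nM) was preincubated with compounds for 15 min at room temperature, after which fluorescent replication substrate (50 nM final) was added to start the reaction. Fluorescence was read kinetically at 0 and 10 min.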
# Pol iota inh – DNA polymerase iota (human) inhibition; hit rate 1% among 390,000; Pol iota fluorescent replication assay, 10 min; Q9UNA4; Potency, µM (doses to about 115 µM), hits mostly inhibitors
#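 Pol iota at 10 nM preincubated 15 min with compounds at room temperature; reaction started with fluorescent substrate, 50 nM final. Fluorescence read kinetically at 0 and 10 min; buffer-only wells as negative control.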
# Pol kappa inh – blocks human DNA polymerase kappa activity; hit rate 0.53% among 400,000; purified Pol kappa, fluorescent DNA synthesis assay, 10 min; Q9UBT6; AID 588579; Potency, µM (top dose mostly 107 µM), hits mostly inhibitors
# Target sequence (Q9UBT6 whole entry, looked up): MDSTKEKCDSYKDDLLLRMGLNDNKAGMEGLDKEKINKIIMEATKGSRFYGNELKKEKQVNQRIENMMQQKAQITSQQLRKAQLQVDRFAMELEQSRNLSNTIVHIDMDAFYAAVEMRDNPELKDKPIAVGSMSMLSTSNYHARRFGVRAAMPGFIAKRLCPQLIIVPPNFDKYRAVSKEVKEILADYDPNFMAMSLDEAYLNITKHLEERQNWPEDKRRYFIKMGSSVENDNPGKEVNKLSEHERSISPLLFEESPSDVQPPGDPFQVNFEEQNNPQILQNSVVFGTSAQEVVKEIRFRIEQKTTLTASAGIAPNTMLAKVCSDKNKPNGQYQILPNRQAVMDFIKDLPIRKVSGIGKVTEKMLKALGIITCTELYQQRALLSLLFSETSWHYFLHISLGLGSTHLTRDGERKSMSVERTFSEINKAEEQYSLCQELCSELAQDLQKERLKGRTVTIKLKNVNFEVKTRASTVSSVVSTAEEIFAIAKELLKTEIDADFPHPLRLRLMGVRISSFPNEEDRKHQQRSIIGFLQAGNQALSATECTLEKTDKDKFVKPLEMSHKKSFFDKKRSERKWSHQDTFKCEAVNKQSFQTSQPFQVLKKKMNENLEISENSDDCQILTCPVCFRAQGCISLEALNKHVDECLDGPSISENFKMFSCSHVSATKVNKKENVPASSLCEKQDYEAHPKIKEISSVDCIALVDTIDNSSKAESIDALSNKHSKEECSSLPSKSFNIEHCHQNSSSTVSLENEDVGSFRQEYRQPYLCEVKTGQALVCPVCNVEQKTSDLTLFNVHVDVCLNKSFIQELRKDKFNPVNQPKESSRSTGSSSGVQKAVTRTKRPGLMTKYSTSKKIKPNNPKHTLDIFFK
#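 50 nM final substrate added after 15 min RT preincubation of 10 nM Pol kappa with compound; fluorescence read at 0 and 10 min.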
# TDP1 block – blocks human tyrosyl-DNA phosphodiesterase 1; Q9NUW8; recombinant TDP1, AlphaScreen DNA substrate cleavage; Potency, µM (highest dose often 130 µM), actives largely listed as inhibitors; hit rate 0.28% among 350,000; further: nearly all actives have a fitted effect of over 40% in size
#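 Tdp1 1 nM final; 15 min RT w/ cpd; substrate 15 nM, 5 min; beads 10 ug/ml, 10 min; AlphaScreen read. Neg ctrl: no enzyme.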
# Pol beta inh – blocks human DNA polymerase beta activity; P06746; Pol beta primer extension/strand displacement, fluorescence kinetic; Potency, µM (doses to about 114 µM), hits mostly inhibitors; hit rate 1.3% among 340,000; AID 485314
#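 Homogeneous kinetic assay of primer extension and strand displacement by 10 nM Pol beta, preincubated 15 min at room temperature with compound before 50 nM substrate (final) was added. Read at 0 and 10 min; four-parameter Hill fit.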
# Hits are given with their value; . = inactive; ? = inconclusive; / = not tested or not shown; [ ] = remark or other dose. Most compounds without a hit are left out; they make up all but 2.4% or so of the library. The call rests on the fitted dose curve; in most records, active means well fitted curve in the direction sought with a large enough effect; inconclusive means small, poorly fitted or top-dose-only effect, or another doubt; inactive means no such curve, though single readings can be large; an effect the other way counts as inactive or inconclusive.
SMILES,FEN1 inh,POLH inh,Pol iota inh,Pol kappa inh,TDP1 block,Pol beta inh
CCC1=NN2C(=N)/C(=C\c3ccc(SCc4ccco4)o3)C(=O)N=C2S1,.,16µM,22µM,?,.,13µM
CSc1ccc(NC(=O)CSc2nc3[nH]c(=O)cc(O)c3s2)cc1,?,39.8µM,?,56.2µM,.,/
COc1ccc(CC(=O)Nc2ccc(S(=O)(=O)Nc3nccc(C)n3)cc2)cc1,.,.,.,.,.,.
CCc1ccc(NC(=O)C2CCN(S(=O)(=O)c3ccc4c(c3)NC(=O)C(C)S4)CC2)cc1 (stereo not given),.,.,79.4µM,.,.,?
O=C1SC(SCc2ccccc2)=N/C1=C\c1ccco1,?,79µM,11µM,32µM,.,35µM
CCCCCC(=O)NNC(=O)c1ccc(-c2ccccc2)cc1,.,.,?,.,.,40µM
CCCc1nnc(NC(=O)Cc2coc3cc(C)cc(C)c23)s1,.,.,.,.,.,.
CCN(CC)C(=O)c1nn(-c2ccc(OC)cc2)c(=O)c2c(N)scc12,/,/,/,/,.,/
O=C(O)c1c2c(nc3ccc(S(=O)(=O)N4CCC(C(=O)NCc5ccccc5)CC4)cc13)CCCC2,/,.,/,/,/,/
Cc1ccsc1C=Nc1ccc(O)cc1,.,14µM,13µM,89µM,.,?
C/C=C1\COC(C(=O)NCCOCCO)(C(F)(F)F)C=C1C=C1CCCCC1 (stereo not given),.,/,.,.,.,/
Cc1ccc2nc(-c3ccc(NC(=O)CSc4nccc(=O)[nH]4)cc3)sc2c1,?,.,.,.,.,35µM
Cc1ccn2c(c1)nc(=O)c1cc(S(=O)(=O)N3CCCCC3)c(Cl)cc12,.,.,.,.,.,.
CCOC(=O)CN1C(=N)N(c2nc(NC(C)C)nc(NC(C)C)n2)CC1=O,.,.,.,.,.,.
C/C(=N\Nc1ccc(C(=O)c2c(C)cc3ccccn23)cc1[N+](=O)[O-])c1ccc(O)cc1,.,.,.,.,/,.
Cc1ccc(C)c(CN2C(=O)c3ccccc3S(=O)c3ccc(C(=O)NCCC4=CCCCC4)cc32)c1 (stereo not given),.,.,.,.,.,.
O=C(C[N+]12CN3CN(CN(C3)C1)C2)c1ccc(O)c(O)c1,14.1µM,/,10µM,3.16µM,/,/
COc1cccc(=O)c2c(C)n(-c3ccc(C(=O)O)cc3)c(C)c12,.,12.6µM,15.8µM,50.1µM,?,15.8µM
O=C(NCCc1ccccc1)C(c1cccs1)N(C(=O)c1csnn1)C1CC1 (stereo not given),.,.,89µM,.,.,.
Cn1c(=O)c2c(ncn2CC(=O)N/N=C/c2c[nH]c3ccccc23)n(C)c1=O,/,/,/,/,79µM,.
Cc1cc(Cl)cc(Cl)c1OCC(=O)NCc1ccco1,.,20µM,?,.,.,40µM
CCC1=NN2C(=N)/C(=C\c3ccc(OCCOc4ccc(NC(C)=O)cc4)cc3)C(=O)N=C2S1,.,?,.,.,/,.
CC1C/C(=N\NC(N)=S)c2cc(Cl)ccc2S1 (stereo not given),.,.,79µM,.,/,.
Cc1cc(=O)n(CCCc2ccccc2)[nH]1,.,.,10µM,.,.,/
COC1=C/C(=C/c2c(N)n3nc(-c4ccc(C)cc4)sc3nc2=O)C=CC1=O,?,22µM,14µM,.,.,56µM
SMILES,FEN1 inh,POLH inh,Pol iota inh,Pol kappa inh,TDP1 block,Pol beta inh
O=C(NNS(=O)(=O)c1cccc(Cl)c1)c1cc(-c2ccc(F)cc2)nc2ccccc12,.,?,?,.,.,50µM
C=CC(C)=C[C@@]1(C)SC(=O)C(C)=C1O,/,/,/,.,/,/
Cc1ccc([N+](=O)[O-])cc1S(=O)(=O)Nc1ccc(C(=O)NCC2CCCO2)cc1 (stereo not given),.,79µM,?,.,.,/
CCN(CC)C(=O)CC(c1ccc(N(C)C)cc1)c1c(OC)cc(OC)c2c(-c3ccccc3)cc(=O)oc12 (stereo not given),.,.,.,.,.,?
O=c1c(O)c(-c2ccc(O)cc2)oc2cc(O)cc(O)c12,?,25µM,79µM,.,.,/
O=C(Nc1cccc(Cl)c1)OCC#CCCl,/,/,/,26.7µM,.,/
CSc1ccc(CNC(=O)c2cc3c(=O)n(Cc4ccco4)ccc3nc2C)cc1,89µM,.,?,.,.,?
COc1cc(-c2oc3cc(O)cc(O)c3c(=O)c2O[C@@H]2O[C@H](CO)[C@@H](O)[C@H](O)[C@H]2O)cc(OC)c1O,/,/,/,.,.,/
C=CCNc1nc(C(=O)OCC(=O)Nc2ccc(S(N)(=O)=O)cc2)cs1,.,56µM,28µM,.,.[0.505 µM],/
O/N=C(/C[n+]1cccc(Br)c1)c1ccc2ccccc2c1,.,/,.,.,/,/
S=C1NCN(C2CCCCC2)CN1CCc1ccccc1,.,.,.,.,.,.
Cc1noc(CN(C)c2ncnc3ccc(-c4ccc5c(c4)OCO5)cc23)n1,/,/,/,/,.,/
COc1ccc(-n2nnnc2SCC(=O)NC2CC2)cc1,.,89µM,.,.,.,/
CCCc1cc(=O)oc2c(C)c(OCC(=O)N3CCC[C@@H]3C(=O)O)ccc12,.,.,.,.,/,.
N[C@@H](C(=O)O)c1ccc(C(=O)O)c(O)c1,/,/,/,.[19.4 µM],.,/
CCOC(=O)/C=C1\SCC(=O)N1CC(=O)Nc1ccc(OC)c(OC)c1,.,.,.,.,.,.
Cc1cccc(Cn2ccn(Cc3ccc(Cl)cc3)c(=O)c2=O)c1,.,.,.,.,.,25µM
O=C(O)CC/C(=C\c1cccc(NC(=O)c2ccccc2Cl)c1)c1nc2ccccc2s1,.,.,.,.,/,18µM
O=C(COC(=O)c1ccccc1O)NCc1ccc2c(c1)OCO2,.,.,.,.,.,/
O=[N+]([O-])c1ccc(NN=Cc2cccc3ccccc23)cc1,.,.,.,.,/,/
CC(=O)c1ccc(NC(=O)c2cc3c(=O)oc4ccc(C)cc4c3s2)cc1,.,.,?,.,.,.
COc1ccc(-c2cc(=O)c3c(O)c(OC)c(O[C@@H]4OC(COC5OC(C)C(O)C(O)[C@@H]5O)C(O)C(O)C4O)cc3o2)cc1 (stereo not given in full),/,/,/,.,.,/
O=C1C=C(c2ccccc2)CC(c2cccs2)C1n1cnc([N+](=O)[O-])c1 (stereo not given),.,?,.,.,.,50.1µM
NC1=C(c2ccc([N+](=O)[O-])cc2)C(=O)CO1,.,.,.,.,.,.
COc1cc(/C=C/[N+](=O)[O-])ccc1OCc1cccc(C(=O)O)c1,50µM,32µM,?,25µM,/,32µM
COc1ccc(OC2=NS(=O)(=O)c3ccccc32)cc1,/,/,/,/,.,/
C=C(C)C(=O)Nc1cccc(C2=NOC3(C2)C[C@@H](C(N)=O)N(C(=O)[C@H]2CCC(=O)N2)C3)c1 (stereo not given in full),.,.,.,.,.,56µM
Cc1nc(SCC(=O)NCc2ccco2)nc(C)c1C,.,.,.,.,.,.
